The results in this text go back to publication PMC4336329 (PLoS ONE, 2015).

Screen size: about 310,000 compounds; about 2,200 (0.71%) showed an effect of 50% or more. Effects have a minus sign here. The sample as a whole holds a higher share of strong results than the screen did.

The experiment deals with human ether-à-go-go-related gene (hERG) potassium channel (human, UniProt Q12809). As to the kind of experiment: primary screen, population patch clamp on CHO cells stably expressing hERG; higher = less effect of the substance.
Sequence of human ether-à-go-go-related gene (hERG) potassium channel (Q12809 whole entry, looked up): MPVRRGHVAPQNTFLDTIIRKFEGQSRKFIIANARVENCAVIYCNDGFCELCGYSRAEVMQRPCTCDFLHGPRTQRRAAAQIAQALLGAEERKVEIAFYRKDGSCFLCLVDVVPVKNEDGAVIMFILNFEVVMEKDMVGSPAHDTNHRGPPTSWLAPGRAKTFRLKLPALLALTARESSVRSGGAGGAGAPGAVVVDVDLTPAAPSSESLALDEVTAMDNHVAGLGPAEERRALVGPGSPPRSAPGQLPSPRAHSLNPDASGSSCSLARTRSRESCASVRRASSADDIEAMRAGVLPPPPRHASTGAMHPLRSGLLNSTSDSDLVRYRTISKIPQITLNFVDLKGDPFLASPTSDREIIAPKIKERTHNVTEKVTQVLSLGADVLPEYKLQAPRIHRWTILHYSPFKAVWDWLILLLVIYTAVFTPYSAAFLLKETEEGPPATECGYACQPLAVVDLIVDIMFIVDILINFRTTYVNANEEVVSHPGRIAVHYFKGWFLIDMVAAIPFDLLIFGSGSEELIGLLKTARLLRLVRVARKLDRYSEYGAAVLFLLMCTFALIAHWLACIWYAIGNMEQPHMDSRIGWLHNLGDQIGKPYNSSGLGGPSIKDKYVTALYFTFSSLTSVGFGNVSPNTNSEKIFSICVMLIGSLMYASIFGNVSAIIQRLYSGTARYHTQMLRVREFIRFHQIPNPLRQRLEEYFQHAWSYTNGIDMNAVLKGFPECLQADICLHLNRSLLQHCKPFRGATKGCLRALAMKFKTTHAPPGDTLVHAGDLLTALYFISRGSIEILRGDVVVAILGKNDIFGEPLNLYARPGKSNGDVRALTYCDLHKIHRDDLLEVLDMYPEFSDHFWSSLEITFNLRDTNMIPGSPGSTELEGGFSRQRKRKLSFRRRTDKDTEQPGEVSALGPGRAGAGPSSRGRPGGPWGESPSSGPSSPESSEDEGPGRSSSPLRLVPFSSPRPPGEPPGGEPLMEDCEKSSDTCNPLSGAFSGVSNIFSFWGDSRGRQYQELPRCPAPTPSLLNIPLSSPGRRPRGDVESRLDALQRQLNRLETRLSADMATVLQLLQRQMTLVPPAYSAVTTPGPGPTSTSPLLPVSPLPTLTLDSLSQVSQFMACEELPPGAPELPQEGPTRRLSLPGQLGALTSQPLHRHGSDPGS
Consider `O=C(NCCO)/C(=C/c1ccc(Br)cc1)NC(=O)c1cccs1`, for which the “hERG current change (%, negative = inhibition) at 1uM” value was -8.3%.
As to `CC(=O)Nc1ccc(NC(=O)C(C)Sc2n[nH]c(-c3ccc(C)cc3)n2)cc1` (stereo not shown), the “hERG current change (%, negative = inhibition) at 1uM” value is reported as 8.42%.
Under `OC(COc1ccccc1)CN1CCCC1` (stereo not shown) stands 9.18%; under `COC(=O)CN1C(=O)Nc2ccc(Br)cc2C1c1ccccc1Cl` (stereo not shown), -8.8%; under `CN(CCc1ccccn1)Cc1ccc(Cl)c(Cl)c1`, -0.903%.
Under `O=C(CCC(F)(F)F)N1CCCC(CO)(CCc2ccccc2)C1` (stereo not shown) stands -3.42%; under `N#Cc1cc([N+](=O)[O-])ccc1N1CCCC1`, -12.3%.
To `COc1ccc(C(=O)NC2CC2)cc1OC1CCN(C(C)CSC)CC1` (stereo not shown) belongs -54.2%; to `COc1cccc(NC(=O)CN2CCN(CC(=O)Nc3ccccc3Cl)CC2)c1`, -21.1%.
For `Cc1cc(S(=O)(=O)Nc2ccc(C(=O)NCC3(N(C)C)CCCCC3)cc2)ccc1F`, the “hERG current change (%, negative = inhibition) at 1uM” value was -7.71%.
In the case of `Nc1ccc(-n2nnnc2-c2ccco2)cc1`, the “hERG current change (%, negative = inhibition) at 1uM” value is reported as 11.1%.
To `O=C(N/C(=C\c1ccco1)C(=O)N1CCCC1)c1ccccc1` belongs 14.4%; to `O=C(NCC1CCCO1)c1ccc2c(=O)n(CC3CCCO3)c(SCC(=O)N3CCCC3)nc2c1` (stereo not shown), 5.44%; to `O=C(c1ccc(OC2CCN(C/C=C/c3ccc(F)cc3)CC2)cc1)N1CCCC1`, -74.9%.
Under `Cc1c(CCOC(=O)CC23CC4CC(CC(C)(C4)C2)C3)sc[n+]1CC(=O)c1ccccc1.[Br-]` stands -5.09%.
Take `O=C(N/N=C/c1c(O)ccc2ccccc12)c1cccc(C(F)(F)F)c1`: the “hERG current change (%, negative = inhibition) at 1uM” value was found to be 13.9%.
To `O=C1CCC([N+](=O)[O-])C(c2cc(Br)ccc2F)N1` (stereo not shown) belongs 14.5%.
To `COC(=O)CSc1ccc(C#N)c(SCC(=O)OC)c1` belongs 12.6%.
To `Cc1cc(NC(=O)CCN2CCN(Cc3ccccc3)CC2)ccc1Br.Cl` belongs 7.35%; to `COc1cccc(NC(=O)NCCN2CCCCC2)c1`, 4.59%; to `Cc1ccccc1N1C(=O)C(Oc2ccc(Cl)cc2)C1CNCCCOC(C)C` (stereo not shown), -3.82%.
On to `Cc1ccc(CN2CCN(Cc3ccc(-n4cccn4)cc3)CC2CCO)cc1` (stereo not shown), for which the “hERG current change (%, negative = inhibition) at 1uM” value was -65.5%.
To `CCOC(=O)C1CCN(S(=O)(=O)c2ccc(Br)c(OCC)c2)CC1` belongs 0.854%; to `O=C(CCCC(=O)N1CCN(c2cccc(Cl)c2)CC1)c1ccccc1`, 1.83%.
Consider `CCOC(=O)C1(Cc2ccc(Cl)cc2)CCN(Cc2ccon2)CC1`, for which the “hERG current change (%, negative = inhibition) at 1uM” value is 5.86%.
On to `Cc1cccc(CCNCc2cc3ccc(C)cc3[nH]c2=O)c1`, for which the “hERG current change (%, negative = inhibition) at 1uM” value is -54.6%.
Under `C/C(=N\O)C(C)(C)Nc1ccc(Cl)cc1` stands 10.9%.
To `CC(=O)Nc1cc2c3c(c1)CCN3C(=O)CC2` belongs 22.9%.
To `COc1cc(OC)cc(C(=O)NNC(=O)c2ccc(S(=O)(=O)N(C)c3ccccc3OC)cc2)c1` belongs 13.2%; to `C=CCn1c(SCC(=O)N2CCN(c3ccc(F)cc3)CC2)nnc1-c1ccco1`, -67%.
Take `COc1ccc(CCNC(=O)CN2C(=O)NC(Cc3c[nH]c4ccccc34)C2=O)cc1` (stereo not shown): the “hERG current change (%, negative = inhibition) at 1uM” value is reported as 9.58%.
Under `Cc1cc(C)nc(/N=C2\NC(=O)CC3C(=O)NCCN23)n1` (stereo not shown) stands 13.1%; under `CCCOC(=O)c1ccc(NC(=O)/C=C/c2cccs2)cc1`, 7.88%.
Under `CCOC(=O)c1c(NC(=O)c2ccccc2C(=O)O)sc2c1CCC2` stands 2.17%; under `COc1ccc(/C=N/NC(=O)c2ccc(C)cc2)cc1CN1CCN(c2ccc(F)cc2)CC1`, -27%; under `CN(C)c1ccc(CN(C(=O)/C=C/c2ccco2)C2CCS(=O)(=O)C2)cc1` (stereo not shown), 11.7%.
To `CN(C)C1=NC[C@H](Cc2ccccc2)N1CCCC1CCCCC1` belongs -29.5%; to `CO/N=C/c1ccc(N2CCN(C(=O)c3ccc(F)cc3)CC2)c([N+](=O)[O-])c1`, -78.1%; to `Cc1cccc(S(=O)(=O)Nc2cccc3c2C(=O)c2ccccc2-3)c1`, 3.03%.
Take `Cc1ccc(CSc2ccc3nnc(-c4cccnc4)n3n2)cc1`: the “hERG current change (%, negative = inhibition) at 1uM” value is recorded as -70.6%.
To `CSc1ccc(/C=C(/NC(=O)c2ccccc2)C(=O)NCCN2CCOCC2)cc1` belongs -10.3%.
To `Cc1ccccc1-n1nnnc1SCC(=O)NCC1(N2CCOCC2)CCCCC1` belongs 6.3%.
With `O=C(CN1CCN(C/C=C/c2ccccc2)CC1)Nc1ccccc1C(=O)NC1CC1`, the “hERG current change (%, negative = inhibition) at 1uM” value is given as -88.8%.
To `CCN(CC(=O)NCc1ccc(F)cc1)C(=O)CN1CCN(c2ccccc2OC)CC1` belongs -44.4%; to `CCN(CC)C(=O)CSc1nc2c(sc(=S)n2-c2ccccc2)c(=O)n1Cc1ccco1`, -86.3%.
Take `O=C(N/N=C/c1ccccc1)C1CCCN1C(=O)c1cc([N+](=O)[O-])cc([N+](=O)[O-])c1` (stereo not shown): the “hERG current change (%, negative = inhibition) at 1uM” value was 12.4%.
To `COc1ccc(CNC(=S)Nc2ccc(-c3ccccc3)cc2)cc1` belongs 6.99%; to `COc1ccc(C(=O)c2c3ccc(C(F)(F)F)cc3[n+]([O-])n2CCC[NH3+])cc1.[Cl-]`, -63%.
For the compound `COc1ccc(CCNC(=O)c2cnc3ccccn3c2=O)cc1`, the “hERG current change (%, negative = inhibition) at 1uM” value is reported as -1.13%.
With `Cc1ccc(/C=C2/C(=O)NC(=O)N(C)C2=O)cc1`, the “hERG current change (%, negative = inhibition) at 1uM” value came to 7.48%.
To `O=C(NCCCN1CCN(c2ccccc2F)CC1)Nc1ccc(F)cc1` belongs -47.6%.
To `COc1cc(Cl)c(C)cc1NC(=O)COc1ccccc1[N+](=O)[O-]` belongs -2.79%; to `CCc1ccc2oc(-c3cc(N)ccc3O)nc2c1`, 9.06%; to `CC(C)=CCOc1ccc2c(C)c(CC(=O)N3C[C@H]4C[C@@H](C3)c3cccc(=O)n3C4)c(=O)oc2c1C`, -18.5%.
Under `CCCN1CCC(=O)N([C@H](CO)Cc2ccccc2)CC1` stands 6.98%.
Take `CC(C)C(=O)N1CCN(c2ccccc2NC(=O)c2ccc([N+](=O)[O-])o2)CC1`: the “hERG current change (%, negative = inhibition) at 1uM” value is recorded as -23.5%.
Under `CCNc1nc(SCC(=O)OC)nc(N(C)C)n1` stands -1.18%; under `CCOC(=O)c1cccc(NC(=O)CCNS(=O)(=O)c2cc(Br)cnc2N)c1`, 14.4%; under `Cc1ccc(Nc2nc(N)nc(CN3CCCCCC3)n2)c(C)c1`, -21.7%.
To `COc1ccc(OCC(=O)Nc2c(C(=O)N(CCN(C)C)Cc3ccco3)oc3ccccc23)cc1` belongs -82.2%; to `Cc1ccc(NC(=O)COC(=O)Cn2cnc3c2c(=O)n(C)c(=O)n3C)c(Cl)c1`, 13.3%; to `COc1ccc(C(=O)C2CCCN(Cc3cccc4c3OCO4)C2)cc1OC` (stereo not shown), -29.3%.
Under `CCOCCCN(C)C1CCN(C(=O)c2oc3ccccc3c2NC(=O)Cc2cccc([N+](=O)[O-])c2)CC1` stands -83.8%; under `Cc1ccc(S(=O)(=O)c2cc3c(=O)n4cccc(C)c4nc3n(CC3CCCO3)c2=N)cc1C` (stereo not shown), 12.9%.
Consider `Cc1cccn2c(=O)c3cc(S(=O)(=O)c4ccccc4)c(=N)n(Cc4cccnc4)c3nc12`, for which the “hERG current change (%, negative = inhibition) at 1uM” value was determined as -3.7%.
To `O=C(Nc1ccc(F)c(Cl)c1)Nn1cnnc1` belongs 0.762%; to `CC(=O)c1cccc(CN2CCC(CO)(CCOc3ccccc3)CC2)c1`, -3.07%; to `COc1ccc(CCNC(=O)c2cc3c(=O)n4ccccc4nc3n(Cc3ccco3)c2=N)cc1OC`, -74.3%.
`CC(Sc1nc2ccccc2n1C)C(=O)Nc1ccc(N2CCOCC2)cc1` (stereo not shown): the “hERG current change (%, negative = inhibition) at 1uM” value is given as 6.2%.
For `Cc1nnc(SCc2nnc(-c3ccccc3Br)o2)s1`, the “hERG current change (%, negative = inhibition) at 1uM” value is reported as 18.8%.
Take `CCC1CCCN1Cn1cnc2c([nH]c3ccc(C)cc32)c1=O` (stereo not shown): the “hERG current change (%, negative = inhibition) at 1uM” value is given as -54.9%.
To `O=[N+]([O-])c1ccc(OCCCCN2CCCCC2)cc1` belongs -59.4%; to `Cc1nc2scc(C)n2c(=O)c1S(=O)(=O)Nc1ccc(N2CCOCC2)cc1`, 5.65%; to `OCCC1CN(C2CCN(c3ccccc3F)CC2)CCN1Cc1ccccc1` (stereo not shown), -1.66%.
`CC(Cc1ccccc1Sc1ccccc1O)N(C)C.Cl` (stereo not shown): the “hERG current change (%, negative = inhibition) at 1uM” value was 3.67%.
To `CC(C)(C)c1ccc(COn2ccnc2)cc1` belongs 21%.
To `COc1ccc(N2CCc3c(C)nc4c(OC)cc(OC)cc4c32)c(OC)c1` belongs -47.6%.
To `O=C(/C=C/c1c(Cl)cccc1Cl)N1CCN(c2ncccn2)CC1` belongs -53%; to `CC(C)c1cc(C(=O)N2CCCC(N3CCN(c4ccccc4F)CC3)C2)nc(N)n1` (stereo not shown), 10.1%.
As to `Cl.Clc1ccc(CN2C3=NCCCN3c3ccccc32)cc1`, the “hERG current change (%, negative = inhibition) at 1uM” value is reported as -54.3%.
To `CCOC(=O)C1(Cc2ccccc2)CCN(Cc2ccc3c(c2)OCCO3)CC1` belongs -0.488%; to `CC1CC(C)CN(c2cc(=O)n(Cc3ccc(F)cc3)c(=O)[nH]2)C1` (stereo not shown), 17.9%; to `Cl.Cn1c(=N)n(CC(O)c2ccco2)c2ccccc21` (stereo not shown), 1.97%.
Under `CCn1nccc1C(=O)Nc1cc(Cl)ccc1Cl` stands 0.897%; under `COc1cc(CN2CCC(n3nccc3NC(=O)C3CC3)CC2)cc(OC)c1`, -29.5%; under `O=C(Nc1ncn[nH]1)c1ccc([N+](=O)[O-])cc1[N+](=O)[O-]`, 18.3%.
Under `OCCC1CN(Cc2cccn2-c2nccs2)CCN1Cc1ccc(F)c(F)c1` (stereo not shown) stands -85%; under `CCc1ccc(C(=O)NNc2cc(Cl)ccc2Cl)cc1`, 12.5%; under `CN(C)CCCN(C(=O)c1ccc2c(c1)OCCO2)c1nc2ccc(Cl)cc2s1.Cl`, -3.81%.
For `COc1cccc(OCC(=O)N2CCC3(CC2)CC(=O)c2ccccc2O3)c1`, the “hERG current change (%, negative = inhibition) at 1uM” value is given as -5.23%.
Regarding `O=C(c1ccc(OC2CCN(C/C=C/c3ccccc3)CC2)cc1)N1CCCC1`, the “hERG current change (%, negative = inhibition) at 1uM” value is recorded as -27.1%.
